# LASV entry inh – qHTS for Inhibitors of binding or entry into cells for Lassa Virus; Potency, µM (series often up to 37.9 µM), actives largely listed as inhibitors; AID 540256, 2011; Lassa virus pseudotype entry inhibition, cell reporter; 1.2% of 300,000 active; calls by dose curve; tested in HEK293 cells; note: nearly all actives have a fitted effect of over 50% in size
# Marburg entry inh – qHTS for inhibitors of binding or entry into cells for Marburg Virus; AID 540276, 2011; Marburg virus pseudotyped entry inhibition, cell reporter; 1.8% of 300,000 active; Potency, µM (series often up to 37.8 µM), usual class: inhibitors; calls by dose curve; tested in HEK293 cells
# Shiga inhibitor – A qHTS for Small Molecule Inhibitors of Shiga Toxin | Vero cells, Shiga toxin protein synthesis inhibition reporter | inhibition, % at 38.7 µM | 9.2% of 290,000 active; in the data active = inhibition mostly above about 28%, no sharp cut-off; inactive = mostly below about 43%
# Cycloheximide cs – Cycloheximide Counterscreen for Small Molecule Inhibitors of Shiga Toxin | cell reporter, cycloheximide protein synthesis inhibition counterscreen | max response, % | 12% of 300,000 active; in the data active = max response mostly above about 13%, no sharp cut-off; inactive = mostly below about 14%; note: read at 38.3 µM for the half of the compounds with a filed dose
# A number is an active result; i = inactive; ? = inconclusive; nt = not tested or not shown. Hits are enriched below; roughly 12% of the tested compounds scored in any of these assays.
SMILES,LASV entry inh,Marburg entry inh,Shiga inhibitor,Cycloheximide cs
COc1ccc(-c2cc(=Nc3cccc(C(=O)O)c3)c3cc(C)ccc3o2)cc1,?,?,98,59
Cc1cccc(NC(=O)c2cnc3sccn3c2=O)c1C,nt,nt,66,24
CCc1ccc(NC(=S)N2CCC(NC(=O)C3CCCCC3)CC2)cc1,nt,i,i,i
Clc1cccc(CSc2nc3ccncc3[nH]2)c1,nt,i,i,i
O=C(NCCN1CCOCC1)c1cc(-c2ccco2)on1,i,?,30.9,i
O=C(COc1ccc(F)cc1)NCC(c1ccc(Cl)cc1)N1CCCCC1 (configuration not stated),i,?,nt,nt
CCCc1ccc2oc(C(=O)NCCc3nc(C(=O)OCC)cs3)c(C)c2c1,i,?,50.2,32.4
Cc1ccc(NC(=O)Cn2cc(S(=O)(=O)c3ccc(C)cc3)c(=O)c3cc4c(cc32)OCO4)cc1,i,i,nt,nt
O=C(/C=C/c1cccs1)c1ccc(N2CCOCC2)cc1,nt,nt,i,i
Cc1ccc(COC(=O)c2cc(S(=O)(=O)N3CCCCC3)ccc2N2CCOCC2)cc1,7.1µM,?,nt,nt
Cc1ccc(S[C@@H](CCN2CC[C@H](C(C)(C)C)CCC2=O)c2ccccc2)cc1,nt,nt,i,i
Nc1cccn2c(-c3ccc(Cl)c(Cl)c3)cnc12,?,i,92,74
COc1ccc(-c2nc(N3CCN(S(=O)(=O)c4ccc(C)cc4)CC3)c3ccccc3n2)cc1,nt,nt,i,27
CSc1nc2sc3c(c2c(=O)n1-c1ccc(C)cc1)CCCC3,i,nt,nt,nt
CCN1/C(=C\C(C)=O)Sc2ccc(OC)cc21,i,i,i,i
COc1ccccc1C(=O)NCC(=O)NCCC(c1ccccc1)c1ccccc1,i,?,nt,nt
CC1=C(C(=O)Nc2ccccn2)C(c2ccc(F)cc2)n2ncnc2N1 (configuration not stated),?,i,i,14.7
CSCCC(NC(=O)C1CCC(C)CC1)C(=O)NCCN1CCC(C)CC1 (configuration not stated),i,?,i,i
COc1cccc(-c2nnc3n(Cc4ccccc4Cl)c(=O)c4ccccc4n23)c1O,?,i,nt,nt
COCCNC(=O)CN1C(=O)COc2ccc(S(=O)(=O)N3CCCC3)cc21,i,?,nt,nt
CSCC(O)Cn1ncc2ccccc2c1=O (configuration not stated),nt,nt,i,21
COc1ccccc1CNC(=O)c1ccc2c(=O)n(CCCN3CCCC3=O)c(=S)[nH]c2c1,i,i,i,i
O=C(OCc1nnc(-c2ccccc2)o1)c1cccc(-n2cnnn2)c1,i,i,nt,nt
O=C(Nc1ccccn1)Nc1cccs1,i,?,38,36
O=C1N=C2C=CC=CC2c2ccccc21 (configuration not stated),nt,i,nt,nt
SMILES,LASV entry inh,Marburg entry inh,Shiga inhibitor,Cycloheximide cs
Fc1cccc(/C=N/Nc2nc3ccccc3[nH]2)c1,i,i,84,40
CCCCNC(=O)Nc1ccc(C(O)(C(=O)OC)C(F)(F)F)cc1 (configuration not stated),i,?,i,i
c1ccc(CN2CCN(c3nc4ccccc4s3)CC2)cc1,?,?,96,53
CCC(=O)Nc1cccc(-n2nnnc2SCC(=O)c2ccc(C)c(C)c2)c1,?,?,42.2,26.0
C/C(CC(=O)NC1CCCCC1)=N\NC(=O)c1ccccn1,i,?,64,39
O=C(Nc1nc(-c2ccncc2)cs1)c1ccco1,i,?,i,i
Nc1c(-c2nc(-c3cccs3)no2)nnn1-c1ccc(Cl)cc1,i,nt,nt,nt
Cc1ccc(C(=O)N(c2ccccn2)C(C)c2ccco2)cc1C (configuration not stated),i,i,i,18
COc1ccc(-n2cc(-c3ccc(Cl)cc3)[nH]c2=S)cc1,nt,nt,i,13
CSc1ccccc1OCc1cc(C(=O)NCCC2=CCCCC2)no1,i,?,28,i
Cn1ccnc1CC(O)(c1ccccc1)c1ccccc1,?,i,i,i
COc1ccc(OCC(=O)Nc2ccc(Cl)cc2)cc1,i,?,61,19
c1cnc2c(OCc3nc4ccccc4[nH]3)cccc2c1,i,i,78,62
O=C(Nc1cc(-c2ccccc2)[nH]n1)c1ccc(Cl)cc1,nt,nt,88,51
CC(C)OCCCNC(=S)NNC(=O)c1ccc(Cl)c(Cl)c1,nt,nt,66,29
